SMILES strings stand for the structures. Out of some 140,000 compounds screened, about 240 (0.17%) were called active. Another 9% or so got no clear call; they are omitted. Calls follow the shape of the dose curve; as a rule, active = well fitted inhibition curve with a large enough effect; inconclusive = small, poorly fitted or top-dose-only effect; inactive = no such curve, though single readings can be large or run the other way. The entries come from a sample that favours actives as a whole. A call without a number means that no potency is given here.
Potency is read from the fitted curve at half-maximal effect.

The nature of the assay: Primary qHTS assay for inhibitors of alpha-synuclein gene (SNCA) expression. Also: nearly all actives have a fitted effect of over 45% in size. To be noted: HEK-293 SNCA-luciferase knock-in, luminescence, 24 h; series mostly up to 57.2 µM. The text has this: Assay Submitter (PI): Daniel R. Scoles Ph.D.
Department of Neurology, University of Utah, Salt Lake City, Utah
Accumulation of alpha-synuclein is a main underlying pathological feature of Parkinson's disease (PD) and alpha-synucleinopathies, for which lowering expression of the alpha-synuclein gene (SNCA) is a potential therapeutic avenue. Using a cell-based luciferase reporter of SNCA expression we performed a quantitative high throughput screen (qHTS) of 155,885 compounds in dose response. The screening assay was generated using genome editing to insert the luciferase gene downstream and in frame of the SNCA gene in HEK-293 cells (1). A viability counterscreen using GF-AFC was used to eliminate cytotoxic and false positive compounds. After in silico analysis (clustering, removal of frequent hitter nuisance chemotypes), inhibitor compounds from the primary screen were selected for follow up and re-tested at 11-doses in the SNCA-luc cells (luciferase and GF-AFC confirmation), and in CMV-luc expressing cell line to flag general transcriptional repressors.
Described herein are the results of the primary screen for SNCA inhibitors; decrease in luciferase signal (inhibition of the SNCA gene expression) is the desired output for this assay.
1. Dansithong, W., Paul, S., Scoles, D. R., Pulst, S. M., and Huynh, D. P. (2015) Generation of SNCA Cell Models Using Zinc Finger Nuclease (ZFN) Technology for Efficient High-Throughput Drug Screening. PLoS ONE 10, e0136930.
SEQUENCE No. (e.g., 1, 2, 3, etc.); […] (e.g., Cells, Incubation, Reagent, etc.); VALUE; DESCRIPTION
1; Cells; 4 uL; Dispense 1500 HEK-293-SNCA-luc cells/well into Greiner 1536-well white / solid bottom tissue culture treated plate. The plate was covered with metal lids with gas-exchange holes.
2; Incubate; 24 hours; Incubate at 37C, 5% CO2, 95% RH.
3; Compounds; 23 nL; Compounds and controls were transferred via a Kalypsys Pin Tool (Wako USA) equipped with a 1536-slotted pin array. The plate was covered with metal lids with gas-exchange holes.
4; Incubate; 24 hours; Incubate at 37C, 5% CO2, 95% RH.
5; Dispense; 1 uL; Dispense Gly-Phe-7-amino-4-trifluoromethylcoumarin (GF-AFC, prepared at 125 uM in PBS) was added. The plate was covered with metal lids with gas-exchange holes.
6; Incubate; 30 min; Incubate at 37C, 5% CO2.
7; Detector; Fluorescence; Measure fluorescence with ViewLux microplate reader (PerkinElmer) equipped with 405/10 excitation and 540/25 emission filters.
8; Dispense; 3 uL; Dispense ONE-Glo ([…]) lucifase detection reagent was added to each well. Plates were covered with metal lids with gas-exchange holes.
9; Incubate; 15 min; Incubate at room temperature.
10; Detector; Luminescence; Measure luminescence with ViewLux microplate reader (PerkinElmer) equipped with clear filters.
NOTES (numbers refer to sequence above)
1; HEK-293-SNCA-luc were cultured and suspended in phenol-red free DMEM (4.5 g/L glucose, 25 mM HEPES, cat #21063 (Thermo)).
3; Compounds were added to the assay plate in an 11-point intra plate dose response, 1:3 titration in DMSO with a final concentration range of […]. Vehicle-only plates, with DMSO being pin-transferred to every well, were inserted at the beginning of screening runs to confirm expected assay performance. […]
10; Signals were analyzed, and dose-response curves were fit using the Hill equation. […]
(In general: In qHTS, concentration-response curves come from the screen itself.)
`CC[C@H]1C=CC=CC[C@@H](C)[C@H](O)[C@@](C)(O)C(=O)[C@@H](C)[C@H](O)[C@@H](C)C(=O)[C@@H](C)[C@H](O)[C@@H](C)C=CC(=O)O[C@@H]2[C@@H](C)[C@H](CC1)O[C@]1(CC[C@H](C)[C@H](C[C@@H](C)O)O1)[C@H]2C`: the Potency was 1.71 µM (active).

For `CCOC(=O)[C@H]1CN(C(=O)NC2CCCC2)[C@]2(C)C(=O)Nc3ccccc3[C@H]12`, the Potency result was “inactive”.

Consider `CN(Cc1ccccc1)C[C@H]1CN2CC[C@H]1C[C@@H]2CNC(=O)Nc1ccsc1`, for which the Potency entry is “inactive”.

As for `Cc1nc(-c2ccc(C(F)(F)F)cc2)cc([C@H]2CN3CC[C@H]2C[C@@H]3CNC(=O)C2CCC2)n1`, the Potency entry was “inactive”.

As for `CC(=Cc1csc(C)n1)[C@@H]1C[C@H]2O[C@]2(C)CCC[C@H](C)[C@@H](O)[C@@H](C)C(=O)C(C)(C)[C@@H](O)CC(=O)O1`, the Potency result is “inactive”.

(Values after PubChem BioAssay AID1671194 (National Center for Advancing Translational Sciences (NCATS), 2021).)
